{"source": "PubChem BioAssay AID651947", "about": "(Broad Institute, 2012)", "note": "Entries with a potency or affinity are not part of this list. Results filed as inconclusive are left out. Unmarked numbers belong to inactive results.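 How the source made its calls: active means luminescence drop in HepG2 cells whose fitted half-effect dose is at most twice the top valid dose; inconclusive means flat curve with 30 to 70% signal loss, or unreliable fit; inactive means the rest.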", "data": [{"assay": "cytotoxicity in HepG2 cells, dose response, cytotoxicity control, cell-based, plate reader, dry powder (AID 651947)", "conditions": "HepG2 viability, ATP luminescence (CellTiter-Glo), 48 h, active compounds read low; at 26 µM unless noted", "values": [{"smiles": "c1ccc(CSc2nnc(-c3ccco3)o2)cc1", "max activity": "-42.4% [at 6 µM]"}, {"smiles": "c1ccc(-c2nnc(SC(c3ccccc3)c3ccccc3)o2)cc1", "max activity": "-33% [at 0.8 µM]"}, {"smiles": "COc1ccc(-c2nnc(SCc3ccc(Cl)cc3)o2)cc1", "max activity": "-16.2% [at 0.38 µM]"}, {"smiles": "FC(F)(F)c1ccc(-c2nnc(SCc3ccccc3)o2)cc1", "max activity": "17.4% [at 3 µM]"}, {"smiles": "N#Cc1ccccc1CSc1nnc(-c2ccccc2)o1", "max activity": "22.9% [at 3 µM]"}, {"smiles": "COc1ccccc1CSc1nnc(-c2ccccc2)o1", "max activity": "-56.1% [at 6 µM]"}, {"smiles": "CSc1nnc(-c2ccccc2)o1", "max activity": "-44.9% [at 60 µM]"}, {"smiles": "c1ccc(-n2cc(CSc3nnc(C4CCC4)o3)nn2)cc1", "max activity": "-30.4% [at 12 µM]"}, {"smiles": "c1ccc(CSc2nnc(-c3ccncc3)o2)nc1", "max activity": "-29.6% [at 6 µM]"}, {"smiles": "c1ccc(CSc2nnc(-c3cnco3)o2)cc1", "max activity": "-31.7% [at 12 µM]"}, {"smiles": "COc1cccc(-c2nnc(SCc3ccccn3)o2)c1", "max activity": "26.5% [at 1.6 µM]"}, {"smiles": "c1ccc(CNCCSc2nnc(-c3ccccc3)o2)cc1", "max activity": "-50.5% [at 1.6 µM]"}, {"smiles": "c1ccc(CSc2nnc(-c3ccncc3)o2)cc1", "max activity": "-43.6% [at 0.38 µM]"}, {"smiles": "COc1ccc(-c2nnc(SCc3ccccn3)o2)cc1", "max activity": "-23.2% [at 1.6 µM]"}, {"smiles": "c1ccc(-c2nnc(SCCC3OCCCO3)o2)cc1", "max activity": "12.9% [at 0.8 µM]"}, {"smiles": "COCCSc1nnc(-c2ccccc2)o1", "max activity": "27.8% [at 0.195 µM]"}]}]}
